{
  "source": "PubChem BioAssay AID1159580",
  "about": "(chemical genetic matrix, 2015)",
  "assay": "chemical genetic growth profiling, strain panel (AID 1159580);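 also: tested at 20 µM; growth read once vehicle control cultures reached saturation at 30 °C; 1 = growth at the plate median or of vehicle wells; lower values mean less growth of the strain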",
  "conditions": "S. cerevisiae deletion strains, growth OD",
  "note": "Out of some 5,500 compounds screened, about 2,000 (36%) were called active. Roughly 18% stayed inconclusive and do not appear here. Some of the results follow. Values without a mark were called inactive. Rule as the data show it: active = normalized growth mostly below about 0.91 (no sharp cut-off); inconclusive = no clear call, values can overlap the other calls; inactive = mostly above about 0.92.",
  "data": [
    {"smiles": "Cc1nc(-c2ccc(S(=O)(=O)Nc3ccc(Br)cc3Cl)s2)cs1", "values": [
      {"measurement": "normalized growth", "setting": "locus YAR019C, strain CDC15, hits give low values", "result": 0.936},
      {"measurement": "normalized growth", "setting": "locus YBL105C, strain PKC1, hits give low values", "result": 0.946},
      {"measurement": "normalized growth", "setting": "locus YBR135W, strain CKS1, hits give low values", "result": 0.953},
      {"measurement": "normalized growth", "setting": "locus YBR136W, strain MEC1, hits give low values", "result": 0.942},
      {"measurement": "normalized growth", "setting": "locus YBR160W, strain CDC28, hits give low values", "result": 0.959},
      {"measurement": "normalized growth", "setting": "locus YDL017W, strain CDC7, hits give low values", "result": 0.942},
      {"measurement": "normalized growth", "setting": "locus YDL028C, strain MPS1, hits give low values", "result": 0.957},
      {"measurement": "normalized growth", "setting": "locus YDL101C, strain DUN1, hits give low values", "result": 0.956},
      {"measurement": "normalized growth", "setting": "locus YDL108W, strain KIN28, hits give low values", "result": 0.961},
      {"measurement": "normalized growth", "setting": "locus YDL132W, strain cdc53, hits give low values", "result": 0.951},
      {"measurement": "normalized growth", "setting": "locus YDL214C, strain PRR2, hits give low values", "result": 0.888},
      {"measurement": "normalized growth", "setting": "locus YDR052C, strain DBF4, hits give low values", "result": 0.941},
      {"measurement": "normalized growth", "setting": "locus YDR054C, strain cdc34, hits give low values", "result": 0.928},
      {"measurement": "normalized growth", "setting": "locus YDR226W, strain ADK1, hits give low values", "result": 0.943},
      {"measurement": "normalized growth", "setting": "locus YDR477W, strain SNF1, hits give low values", "result": 0.858},
      {"measurement": "normalized growth", "setting": "locus YER123W, strain YCK3, hits give low values", "result": 0.904},
      {"measurement": "normalized growth", "setting": "locus YER133W, strain GLC7, hits give low values", "result": 0.867},
      {"measurement": "normalized growth", "setting": "locus YFL009W, strain cdc4, hits give low values", "result": 0.957},
      {"measurement": "normalized growth", "setting": "locus YFL029C, strain CAK1, hits give low values", "result": 0.953},
      {"measurement": "normalized growth", "setting": "locus YFR003C, strain YPI1, hits give low values", "result": 0.949},
      {"measurement": "normalized growth", "setting": "locus YFR019W, strain FAB1, hits give low values", "result": 0.923},
      {"measurement": "normalized growth", "setting": "locus YFR028C, strain CDC14, hits give low values", "result": 0.952},
      {"measurement": "normalized growth", "setting": "locus YGR040W, strain KSS1, hits give low values", "result": 0.868},
      {"measurement": "normalized growth", "setting": "locus YGR052W, strain FMP48, hits give low values", "result": 0.866},
      {"measurement": "normalized growth", "setting": "locus YGR092W, strain DBF2, hits give low values", "result": 0.877},
      {"measurement": "normalized growth", "setting": "locus YHR030C, strain SLT2, hits give low values", "result": "0.575 (active)"},
      {"measurement": "normalized growth", "setting": "locus YHR079C, strain IRE1, hits give low values", "result": 0.778},
      {"measurement": "normalized growth", "setting": "locus YHR082C, strain KSP1, hits give low values", "result": 0.943},
      {"measurement": "normalized growth", "setting": "locus YHR205W, strain SCH9, hits give low values", "result": 0.944},
      {"measurement": "normalized growth", "setting": "locus YIL147C, strain SLN1, hits give low values", "result": 0.957},
      {"measurement": "normalized growth", "setting": "locus YJL095W, strain BCK1, hits give low values", "result": 0.84},
      {"measurement": "normalized growth", "setting": "locus YJL128C, strain PBS2, hits give low values", "result": 0.89},
      {"measurement": "normalized growth", "setting": "locus YJL157C, strain FAR1, hits give low values", "result": 0.893},
      {"measurement": "normalized growth", "setting": "locus YJR016C, strain ILV3, hits give low values", "result": 0.94},
      {"measurement": "normalized growth", "setting": "locus YJR066W, strain TOR1 (second series), hits give low values", "result": 0.882},
      {"measurement": "normalized growth", "setting": "locus YJR066W, strain TOR1, hits give low values", "result": 0.93},
      {"measurement": "normalized growth", "setting": "locus YKL048C, strain ELM1, hits give low values", "result": 0.919},
      {"measurement": "normalized growth", "setting": "locus YKL067W, strain YNK1, hits give low values", "result": 0.883},
      {"measurement": "normalized growth", "setting": "locus YKL101W, strain HSL1, hits give low values", "result": 0.864},
      {"measurement": "normalized growth", "setting": "locus YKL193C, strain SDS22, hits give low values", "result": 0.942},
      {"measurement": "normalized growth", "setting": "locus YKL203C, strain TOR2, hits give low values", "result": 0.893},
      {"measurement": "normalized growth", "setting": "locus YLR113W, strain HOG1, hits give low values", "result": "0.635 (active)"},
      {"measurement": "normalized growth", "setting": "locus YLR133W, strain CKI1, hits give low values", "result": 0.888},
      {"measurement": "normalized growth", "setting": "locus YLR403W, strain SFP1, hits give low values", "result": 0.863},
      {"measurement": "normalized growth", "setting": "locus YML070W, strain DAK1, hits give low values", "result": 0.856},
      {"measurement": "normalized growth", "setting": "locus YMR001C, strain CDC5, hits give low values", "result": 0.946},
      {"measurement": "normalized growth", "setting": "locus YMR205C, strain PFK2 (second series), hits give low values", "result": 0.907},
      {"measurement": "normalized growth", "setting": "locus YMR277W, strain FCP1, hits give low values", "result": 0.94},
      {"measurement": "normalized growth", "setting": "locus YNL006W, strain LST8, hits give low values", "result": 0.937},
      {"measurement": "normalized growth", "setting": "locus YNL020C, strain ARK1, hits give low values", "result": 0.884},
      {"measurement": "normalized growth", "setting": "locus YNL161W, strain CBK1, hits give low values", "result": 0.946},
      {"measurement": "normalized growth", "setting": "locus YNL183C, strain NPR1, hits give low values", "result": 0.901},
      {"measurement": "normalized growth", "setting": "locus YNL207W, strain RIO2, hits give low values", "result": 0.925},
      {"measurement": "normalized growth", "setting": "locus YNL222W, strain SSU72, hits give low values", "result": 0.952},
      {"measurement": "normalized growth", "setting": "locus YNL307C, strain MCK1 (second series), hits give low values", "result": 0.891},
      {"measurement": "normalized growth", "setting": "locus YOL078W, strain AVO1, hits give low values", "result": 0.952},
      {"measurement": "normalized growth", "setting": "locus YOL136C, strain PFK27, hits give low values", "result": 0.852},
      {"measurement": "normalized growth", "setting": "locus YOR061W, strain CKA2, hits give low values", "result": 0.859},
      {"measurement": "normalized growth", "setting": "locus YOR119C, strain RIO1, hits give low values", "result": 0.938},
      {"measurement": "normalized growth", "setting": "locus YOR231W, strain MKK1, hits give low values", "result": 0.79},
      {"measurement": "normalized growth", "setting": "locus YOR329C, strain SCD5, hits give low values", "result": 0.946},
      {"measurement": "normalized growth", "setting": "locus YPL031C, strain PHO85, hits give low values", "result": 0.862},
      {"measurement": "normalized growth", "setting": "locus YPL153C, strain RAD53, hits give low values", "result": 0.893},
      {"measurement": "normalized growth", "setting": "locus YPL204W, strain HRR25, hits give low values", "result": 0.846},
      {"measurement": "normalized growth", "setting": "locus YPL209C, strain IPL1, hits give low values", "result": 0.942},
      {"measurement": "normalized growth", "setting": "locus YPL256C, strain CLN2, hits give low values", "result": "0.672 (active)"},
      {"measurement": "normalized growth", "setting": "locus YPR025C, strain CCL1, hits give low values", "result": 0.953},
      {"measurement": "normalized growth", "setting": "locus YPR106W, strain ISR1, hits give low values", "result": 0.943},
      {"measurement": "normalized growth", "setting": "locus YPR111W, strain DBF20, hits give low values", "result": 0.926},
      {"measurement": "normalized growth", "setting": "strain NNK1, hits give low values", "result": 0.926},
      {"measurement": "normalized growth", "setting": "strain TSCII, hits give low values", "result": 0.937}
    ]}
  ]
}
